Holding throughout (experiment): DAPPL (digital affinity profiling via proximity ligation, sequencing); 10 mM Tris-HCl pH 7.5, 50 mM NaCl, 1 mM DTT, 4% glycerol, room temperature, 30 min; GST-TFs on glutathione beads, 16-mer random dsDNA library, 0.1% formaldehyde crosslink after washing; high values mean tight binding
One assay concerns the target T1, FLI1 (Homo sapiens, UniProt Q01543 1-452).
T1 sequence: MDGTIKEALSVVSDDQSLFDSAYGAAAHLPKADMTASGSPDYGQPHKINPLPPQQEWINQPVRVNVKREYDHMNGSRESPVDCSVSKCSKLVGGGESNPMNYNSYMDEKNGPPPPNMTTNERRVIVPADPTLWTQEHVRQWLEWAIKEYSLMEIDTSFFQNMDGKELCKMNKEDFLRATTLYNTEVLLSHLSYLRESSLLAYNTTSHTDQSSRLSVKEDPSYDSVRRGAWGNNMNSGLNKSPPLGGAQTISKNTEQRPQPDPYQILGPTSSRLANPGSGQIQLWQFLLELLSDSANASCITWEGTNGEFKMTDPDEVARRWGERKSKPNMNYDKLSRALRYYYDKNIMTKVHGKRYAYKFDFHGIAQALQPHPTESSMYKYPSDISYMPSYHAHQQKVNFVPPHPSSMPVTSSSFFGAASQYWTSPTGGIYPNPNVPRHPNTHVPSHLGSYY
The settings on record: protein: recombinant; tags: N-terminal GST; dsDNA, one strand shown. An outline of the steps: (§1)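 After expression in yeast as GST fusions, human transcription factors were bound to glutathione beads, DNA-barcoded and mixed with a tag-only sample. The pools were incubated with 200 nmole of a 16-mer random double-stranded DNA library in Tris/NaCl/DTT/glycerol buffer (30 min, room temperature), washed and crosslinked with 0.1% formaldehyde. Proximity ligation with BsaI/T4 ligase ran for 1 h at 37 °C, before PCR amplification and sequencing on an Illumina NextSeq500. Binding signal is a hexamer's read frequency for a factor divided by its frequency for the tag-only sample.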

A further assay concerns the target T2, ELK1 (Homo sapiens, UniProt P19419 1-428).
T2 sequence: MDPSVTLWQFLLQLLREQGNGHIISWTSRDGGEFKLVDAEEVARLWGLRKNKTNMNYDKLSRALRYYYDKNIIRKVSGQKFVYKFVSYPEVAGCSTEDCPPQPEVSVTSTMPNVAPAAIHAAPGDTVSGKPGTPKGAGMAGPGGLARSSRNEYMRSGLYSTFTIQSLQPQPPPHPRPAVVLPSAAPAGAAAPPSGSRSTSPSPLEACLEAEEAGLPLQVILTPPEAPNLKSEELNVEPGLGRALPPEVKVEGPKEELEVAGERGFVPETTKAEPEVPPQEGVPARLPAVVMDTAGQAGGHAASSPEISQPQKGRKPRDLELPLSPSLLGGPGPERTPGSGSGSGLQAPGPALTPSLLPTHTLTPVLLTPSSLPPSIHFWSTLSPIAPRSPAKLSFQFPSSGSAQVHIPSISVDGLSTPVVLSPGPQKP
The settings on record: protein: recombinant; tags: N-terminal GST; dsDNA, one strand shown. An outline of the steps:
as §1

A further assay has as its target T3, GABPA (Homo sapiens, UniProt Q06546 1-454).
T3 sequence: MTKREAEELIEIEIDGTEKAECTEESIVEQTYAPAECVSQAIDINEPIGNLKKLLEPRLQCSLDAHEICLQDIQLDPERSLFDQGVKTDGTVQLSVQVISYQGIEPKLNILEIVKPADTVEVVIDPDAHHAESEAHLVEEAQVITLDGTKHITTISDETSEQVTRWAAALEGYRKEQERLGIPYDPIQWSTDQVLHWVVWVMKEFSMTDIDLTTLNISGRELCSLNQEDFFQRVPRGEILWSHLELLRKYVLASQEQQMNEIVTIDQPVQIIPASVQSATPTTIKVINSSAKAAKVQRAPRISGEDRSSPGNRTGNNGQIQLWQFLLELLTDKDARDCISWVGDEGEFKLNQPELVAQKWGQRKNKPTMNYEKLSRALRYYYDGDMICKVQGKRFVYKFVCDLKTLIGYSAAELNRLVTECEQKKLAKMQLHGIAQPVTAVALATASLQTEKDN
To be noted: protein: recombinant; tags: N-terminal GST; dsDNA, one strand shown. In short, it runs like this:
as §1

The next assay concerns the target T4, ERG (Homo sapiens, UniProt P11308 1-479).
T4 sequence: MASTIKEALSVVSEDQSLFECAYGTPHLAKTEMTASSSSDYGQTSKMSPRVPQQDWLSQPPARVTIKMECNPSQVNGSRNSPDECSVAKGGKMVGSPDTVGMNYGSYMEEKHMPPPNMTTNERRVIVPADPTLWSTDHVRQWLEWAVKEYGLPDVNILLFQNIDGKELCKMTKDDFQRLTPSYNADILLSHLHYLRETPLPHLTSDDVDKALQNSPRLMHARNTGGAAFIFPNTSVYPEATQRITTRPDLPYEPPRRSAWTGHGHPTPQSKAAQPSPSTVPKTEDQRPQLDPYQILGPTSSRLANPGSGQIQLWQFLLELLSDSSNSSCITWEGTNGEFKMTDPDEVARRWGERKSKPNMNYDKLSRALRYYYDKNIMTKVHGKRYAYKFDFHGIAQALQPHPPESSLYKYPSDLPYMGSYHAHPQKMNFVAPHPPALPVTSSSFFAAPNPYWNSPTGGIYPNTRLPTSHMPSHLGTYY
To be noted: protein: recombinant; tags: N-terminal GST; dsDNA, one strand shown. An outline of the steps:
as §1

Another assay has as its target ELF1 (Homo sapiens, UniProt P32519 1-619). To be noted: protein: recombinant; tags: N-terminal GST; dsDNA, one strand shown. In short, it runs like this: as §1
The next assay deals with T5, EHF (Homo sapiens, UniProt Q9NZC4 1-300).
T5 sequence: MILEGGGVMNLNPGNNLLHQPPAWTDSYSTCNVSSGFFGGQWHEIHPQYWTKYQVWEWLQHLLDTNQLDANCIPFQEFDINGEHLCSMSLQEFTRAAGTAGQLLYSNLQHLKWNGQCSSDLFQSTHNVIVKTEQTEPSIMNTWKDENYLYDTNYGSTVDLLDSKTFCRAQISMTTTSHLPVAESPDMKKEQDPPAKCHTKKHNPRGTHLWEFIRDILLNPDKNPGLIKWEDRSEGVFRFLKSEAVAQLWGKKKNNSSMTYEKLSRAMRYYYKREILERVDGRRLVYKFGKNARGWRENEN
The settings on record: protein: recombinant; tags: N-terminal GST; dsDNA, one strand shown. An outline of the steps:
as §1

The next assay concerns the target SPI1 (Homo sapiens, UniProt P17947 1-270). The settings on record: protein: recombinant; tags: N-terminal GST; dsDNA, one strand shown. An outline of the steps:
as §1

The target in the next assay is SPIB (Homo sapiens, UniProt Q01892 1-262). To be noted: protein: recombinant; tags: N-terminal GST; dsDNA, one strand shown. An outline of the steps:
as §1

A further assay addresses T6, ELK3 (Homo sapiens, UniProt P41970 1-407).
T6 sequence: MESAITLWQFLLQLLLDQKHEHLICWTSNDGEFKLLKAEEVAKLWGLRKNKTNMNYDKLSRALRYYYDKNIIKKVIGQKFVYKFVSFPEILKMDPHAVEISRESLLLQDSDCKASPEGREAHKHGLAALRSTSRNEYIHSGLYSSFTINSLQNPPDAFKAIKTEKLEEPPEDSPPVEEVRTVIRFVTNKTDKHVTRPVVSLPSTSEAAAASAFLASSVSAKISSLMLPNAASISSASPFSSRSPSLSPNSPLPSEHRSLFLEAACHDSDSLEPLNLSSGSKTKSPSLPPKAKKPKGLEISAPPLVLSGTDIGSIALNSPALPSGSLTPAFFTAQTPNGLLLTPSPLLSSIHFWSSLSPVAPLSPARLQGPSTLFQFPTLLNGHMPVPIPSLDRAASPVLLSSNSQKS
To be noted: protein: recombinant; tags: N-terminal GST; dsDNA, one strand shown. In short, it runs like this: as §1

The target in a further assay is ETV5 (Homo sapiens, UniProt P41161 1-510). The settings on record: protein: recombinant; tags: N-terminal GST; dsDNA, one strand shown. In short, it runs like this: as §1
Chain of ETV5 (P41161 whole entry): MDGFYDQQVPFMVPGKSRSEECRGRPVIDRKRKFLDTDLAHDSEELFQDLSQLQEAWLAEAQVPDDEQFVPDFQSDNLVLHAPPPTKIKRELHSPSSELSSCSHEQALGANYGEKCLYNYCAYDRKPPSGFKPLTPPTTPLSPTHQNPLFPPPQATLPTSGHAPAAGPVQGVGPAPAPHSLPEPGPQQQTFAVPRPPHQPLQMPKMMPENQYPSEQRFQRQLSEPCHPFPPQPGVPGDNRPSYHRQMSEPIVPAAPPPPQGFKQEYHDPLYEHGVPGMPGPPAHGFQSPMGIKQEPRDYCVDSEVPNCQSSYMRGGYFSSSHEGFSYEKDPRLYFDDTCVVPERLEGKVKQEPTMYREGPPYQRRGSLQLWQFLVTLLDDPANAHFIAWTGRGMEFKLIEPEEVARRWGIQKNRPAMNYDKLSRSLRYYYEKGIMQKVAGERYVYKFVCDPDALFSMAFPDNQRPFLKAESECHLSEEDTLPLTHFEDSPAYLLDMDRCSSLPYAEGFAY
The next assay addresses HSF1 (Homo sapiens, UniProt Q00613 1-529). The settings on record: protein: recombinant; tags: N-terminal GST; chain copies: 3; dsDNA, one strand shown. In short, it runs like this:
as §1

The target in a further assay is T7, SPIC (Homo sapiens, UniProt Q8N5J4 1-248).
T7 sequence: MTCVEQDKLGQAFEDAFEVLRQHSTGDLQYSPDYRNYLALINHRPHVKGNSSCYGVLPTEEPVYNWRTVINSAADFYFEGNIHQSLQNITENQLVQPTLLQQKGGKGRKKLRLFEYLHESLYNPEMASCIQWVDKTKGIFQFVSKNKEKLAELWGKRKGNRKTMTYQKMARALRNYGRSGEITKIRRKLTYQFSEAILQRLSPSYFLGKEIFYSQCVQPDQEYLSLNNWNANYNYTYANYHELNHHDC
To be noted: protein: recombinant; tags: N-terminal GST; dsDNA, one strand shown. An outline of the steps:
as §1

The target in a further assay is ELF4 (Homo sapiens, UniProt Q99607 1-663). To be noted: protein: recombinant; tags: N-terminal GST; dsDNA, one strand shown. In short, it runs like this: as §1
Chain of ELF4 (Q99607 whole entry): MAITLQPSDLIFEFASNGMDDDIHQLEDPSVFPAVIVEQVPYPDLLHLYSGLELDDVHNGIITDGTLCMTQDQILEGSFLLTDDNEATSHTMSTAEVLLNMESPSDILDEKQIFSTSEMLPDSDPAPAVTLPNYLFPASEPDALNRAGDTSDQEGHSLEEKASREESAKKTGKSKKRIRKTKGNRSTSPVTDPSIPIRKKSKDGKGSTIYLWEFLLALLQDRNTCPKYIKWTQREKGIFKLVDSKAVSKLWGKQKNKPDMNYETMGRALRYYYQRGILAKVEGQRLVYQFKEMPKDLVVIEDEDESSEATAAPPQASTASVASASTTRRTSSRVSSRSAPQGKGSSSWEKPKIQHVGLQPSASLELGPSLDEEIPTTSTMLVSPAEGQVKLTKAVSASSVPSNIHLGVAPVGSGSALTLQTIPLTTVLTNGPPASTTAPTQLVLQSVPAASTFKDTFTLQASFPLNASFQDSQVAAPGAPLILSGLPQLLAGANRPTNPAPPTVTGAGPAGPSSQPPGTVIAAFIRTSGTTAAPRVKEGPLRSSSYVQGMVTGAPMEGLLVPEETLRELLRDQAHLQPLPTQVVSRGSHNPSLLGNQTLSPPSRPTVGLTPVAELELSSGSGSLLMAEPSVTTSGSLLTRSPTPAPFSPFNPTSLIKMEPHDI
The target of the next assay is T8, ELK4 (Homo sapiens, UniProt P28324-2 1-405).
T8 sequence: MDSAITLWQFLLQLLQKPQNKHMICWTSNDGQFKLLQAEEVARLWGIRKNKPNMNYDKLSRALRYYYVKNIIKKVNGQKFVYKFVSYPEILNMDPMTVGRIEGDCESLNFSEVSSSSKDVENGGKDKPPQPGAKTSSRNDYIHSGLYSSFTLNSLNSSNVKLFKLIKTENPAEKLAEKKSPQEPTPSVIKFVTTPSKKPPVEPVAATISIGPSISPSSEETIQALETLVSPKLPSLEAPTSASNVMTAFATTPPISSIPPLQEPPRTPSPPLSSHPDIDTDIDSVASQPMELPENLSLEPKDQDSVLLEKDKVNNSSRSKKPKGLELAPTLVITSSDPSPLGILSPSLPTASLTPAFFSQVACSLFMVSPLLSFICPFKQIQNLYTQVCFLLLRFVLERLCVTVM
The settings on record: protein: recombinant; tags: N-terminal GST; dsDNA, one strand shown. An outline of the steps:
as §1

In a further assay the target is T9, ETV2 (Homo sapiens, UniProt O00321 1-342).
T9 sequence: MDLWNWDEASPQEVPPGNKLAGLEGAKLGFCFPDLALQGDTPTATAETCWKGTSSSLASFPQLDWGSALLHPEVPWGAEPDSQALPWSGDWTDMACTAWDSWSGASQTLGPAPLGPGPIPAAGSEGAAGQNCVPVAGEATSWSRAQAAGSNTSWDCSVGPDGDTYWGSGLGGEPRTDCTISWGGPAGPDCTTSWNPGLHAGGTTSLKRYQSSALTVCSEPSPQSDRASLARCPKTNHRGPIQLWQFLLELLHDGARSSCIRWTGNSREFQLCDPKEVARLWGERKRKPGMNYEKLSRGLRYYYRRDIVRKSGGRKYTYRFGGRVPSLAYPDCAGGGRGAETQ
The settings on record: protein: recombinant; tags: N-terminal GST; dsDNA, one strand shown. An outline of the steps: as §1

For the next assay, the target named is T10, ELF3 (Homo sapiens, UniProt P78545 1-371).
T10 sequence: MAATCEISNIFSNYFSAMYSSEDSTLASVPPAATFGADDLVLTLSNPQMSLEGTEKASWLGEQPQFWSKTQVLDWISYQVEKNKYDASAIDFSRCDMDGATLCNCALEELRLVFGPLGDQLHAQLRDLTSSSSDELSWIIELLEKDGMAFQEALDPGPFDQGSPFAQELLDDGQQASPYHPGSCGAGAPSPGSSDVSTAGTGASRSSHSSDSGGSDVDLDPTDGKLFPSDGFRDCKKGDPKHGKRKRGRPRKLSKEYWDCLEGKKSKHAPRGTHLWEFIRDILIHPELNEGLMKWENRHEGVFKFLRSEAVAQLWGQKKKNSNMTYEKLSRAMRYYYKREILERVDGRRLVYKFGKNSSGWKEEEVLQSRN
To be noted: protein: recombinant; tags: N-terminal GST; dsDNA, one strand shown. An outline of the steps: as §1

The next assay deals with CRX (Homo sapiens, UniProt O43186 1-299). To be noted: protein: recombinant; tags: N-terminal GST; dsDNA, one strand shown. An outline of the steps: as §1
Chain of CRX (O43186 whole entry): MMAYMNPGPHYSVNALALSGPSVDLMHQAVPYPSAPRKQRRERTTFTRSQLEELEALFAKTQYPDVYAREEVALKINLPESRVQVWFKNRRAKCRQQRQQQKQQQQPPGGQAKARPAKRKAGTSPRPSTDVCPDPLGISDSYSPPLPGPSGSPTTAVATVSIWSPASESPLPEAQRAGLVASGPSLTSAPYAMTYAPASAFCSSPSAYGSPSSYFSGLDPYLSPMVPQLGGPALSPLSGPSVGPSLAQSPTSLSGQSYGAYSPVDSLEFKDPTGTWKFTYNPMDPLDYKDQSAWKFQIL
Another assay deals with ETV1 (Homo sapiens, UniProt P50549 1-477). The settings on record: protein: recombinant; tags: N-terminal GST; dsDNA, one strand shown. In short, it runs like this:
as §1

Chain of ELF1 (P32519 whole entry): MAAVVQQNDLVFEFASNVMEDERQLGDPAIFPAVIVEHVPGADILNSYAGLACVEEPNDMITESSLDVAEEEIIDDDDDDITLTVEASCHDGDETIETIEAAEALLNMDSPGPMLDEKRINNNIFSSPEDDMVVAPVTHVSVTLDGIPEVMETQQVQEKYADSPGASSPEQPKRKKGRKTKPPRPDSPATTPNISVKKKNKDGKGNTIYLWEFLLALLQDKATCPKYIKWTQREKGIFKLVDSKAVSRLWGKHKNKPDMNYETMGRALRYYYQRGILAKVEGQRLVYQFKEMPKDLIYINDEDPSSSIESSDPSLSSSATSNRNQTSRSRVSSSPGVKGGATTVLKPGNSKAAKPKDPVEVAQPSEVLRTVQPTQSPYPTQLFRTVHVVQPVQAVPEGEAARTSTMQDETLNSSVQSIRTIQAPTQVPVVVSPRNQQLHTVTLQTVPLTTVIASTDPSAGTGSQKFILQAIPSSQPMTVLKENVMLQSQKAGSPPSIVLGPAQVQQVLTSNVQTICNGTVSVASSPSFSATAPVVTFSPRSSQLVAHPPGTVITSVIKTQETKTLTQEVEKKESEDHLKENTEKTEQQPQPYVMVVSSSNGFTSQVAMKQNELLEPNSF
Chain of HSF1 (Q00613 whole entry): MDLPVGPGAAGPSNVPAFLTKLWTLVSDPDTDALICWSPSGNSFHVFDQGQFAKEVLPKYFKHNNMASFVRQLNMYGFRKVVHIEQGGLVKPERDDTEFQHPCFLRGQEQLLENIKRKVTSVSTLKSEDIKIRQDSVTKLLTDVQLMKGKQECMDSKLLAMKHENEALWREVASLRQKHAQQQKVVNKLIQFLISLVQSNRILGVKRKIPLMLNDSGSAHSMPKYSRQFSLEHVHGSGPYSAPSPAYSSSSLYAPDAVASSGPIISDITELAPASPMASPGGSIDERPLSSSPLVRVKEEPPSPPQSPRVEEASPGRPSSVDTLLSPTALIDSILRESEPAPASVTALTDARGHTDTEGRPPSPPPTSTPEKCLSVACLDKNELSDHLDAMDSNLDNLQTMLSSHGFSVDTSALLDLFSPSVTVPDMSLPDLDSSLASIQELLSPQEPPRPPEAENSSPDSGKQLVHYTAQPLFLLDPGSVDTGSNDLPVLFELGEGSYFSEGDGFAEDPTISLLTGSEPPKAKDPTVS
Chain of SPIB (Q01892 whole entry): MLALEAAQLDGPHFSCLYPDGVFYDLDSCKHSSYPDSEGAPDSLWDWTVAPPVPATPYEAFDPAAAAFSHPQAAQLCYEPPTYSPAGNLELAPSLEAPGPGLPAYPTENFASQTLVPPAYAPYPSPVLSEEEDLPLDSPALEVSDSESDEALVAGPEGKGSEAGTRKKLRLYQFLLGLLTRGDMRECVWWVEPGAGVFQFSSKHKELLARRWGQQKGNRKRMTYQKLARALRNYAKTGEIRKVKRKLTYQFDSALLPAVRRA
Chain of ETV1 (P50549 whole entry): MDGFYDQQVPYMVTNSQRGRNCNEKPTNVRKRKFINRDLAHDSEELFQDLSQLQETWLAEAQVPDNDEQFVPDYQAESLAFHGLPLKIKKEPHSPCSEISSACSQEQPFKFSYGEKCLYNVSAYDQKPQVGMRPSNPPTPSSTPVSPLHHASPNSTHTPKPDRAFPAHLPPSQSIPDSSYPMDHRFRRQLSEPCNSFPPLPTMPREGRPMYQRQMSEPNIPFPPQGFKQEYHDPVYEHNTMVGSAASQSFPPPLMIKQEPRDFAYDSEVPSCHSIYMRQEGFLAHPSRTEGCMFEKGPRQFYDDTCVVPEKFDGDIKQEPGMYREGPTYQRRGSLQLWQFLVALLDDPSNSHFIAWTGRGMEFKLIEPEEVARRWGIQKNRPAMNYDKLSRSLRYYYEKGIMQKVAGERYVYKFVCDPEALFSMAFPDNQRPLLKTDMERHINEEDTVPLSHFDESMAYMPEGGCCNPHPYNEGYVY

As to TAGAAG, the binding signal was 1.05 fold enrichment (6-mer frequency, TF over GST control) with FLI1; 1.19 fold enrichment (6-mer frequency, TF over GST control) with ELK1; 1.15 fold enrichment (6-mer frequency, TF over GST control) with GABPA; 1.19 fold enrichment (6-mer frequency, TF over GST control) in the assay with ERG; 1.23 fold enrichment (6-mer frequency, TF over GST control) in the assay with ELF1; 1.15 fold enrichment (6-mer frequency, TF over GST control) in the assay with EHF. The binding signal with SPI1 is 1.24 fold enrichment (6-mer frequency, TF over GST control); in the assay with SPIB, 1.24 fold enrichment (6-mer frequency, TF over GST control); with ELK3, 1.13 fold enrichment (6-mer frequency, TF over GST control); with ETV5 it was 1.08 fold enrichment (6-mer frequency, TF over GST control); with HSF1 it was 2.77 fold enrichment (6-mer frequency, TF over GST control); with SPIC, 1.31 fold enrichment (6-mer frequency, TF over GST control). For the same sequence, the binding signal was 1.19 fold enrichment (6-mer frequency, TF over GST control) with ELF4; 1.16 fold enrichment (6-mer frequency, TF over GST control) with ELK4; 1.18 fold enrichment (6-mer frequency, TF over GST control) in the assay with ETV2; 1.18 fold enrichment (6-mer frequency, TF over GST control) with ELF3; 1.72 fold enrichment (6-mer frequency, TF over GST control) with CRX; 1.06 fold enrichment (6-mer frequency, TF over GST control) with ETV1.

For the origin of these results see paper PMC7862700, “An all-to-all approach to the identification of sequence-specific readers for epigenetic DNA modifications on cytosine”.
